From PubChem BioAssay (EPA / NIEHS) come the findings set out here.

Results filed as inconclusive are left out. Active and inactive are the calls of the source. Rule for the calls, unless noted: active = hit-call score of the fitted dose curve at least 0.9, where 1 is the maximum; inactive = score below 0.9.

Assay [1] is described as follows: CCTE_Mundy_HCI_Cortical_Synap_Neur_Matur_NeuriteLength: CCTE's Synaptogenesis and Neurite Maturation Assay in rat cortical cells for Neurite Length, Mundy Lab (AID 2284214). In a few lines:
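Neurite length quantified by automated high-content imaging of MAP2, synaptophysin and Hoechst staining. Rat cortical cells received chemical from DIV 7 to DIV 12 […], glial growth arrested by AraC at DIV 5; DMSO baseline.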

The nature of assay [2]: CCTE_Mundy_HCI_Cortical_Synap_Neur_Matur_SynapseCount: CCTE's Synaptogenesis and Neurite Maturation Assay in rat cortical cells for Synapse Count, Mundy Lab (AID 2284218). The essentials: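 High-content imaging of synaptophysin puncta per MAP2-positive neuron (Hoechst nuclei) in rat cortical cells exposed DIV 7–12 after glial arrest with AraC at DIV 5; decrease relative to DMSO scored.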

Assay [3] in a line: CCTE_Mundy_HCI_Cortical_Synap_Neur_Matur_NeuriteCount: CCTE's Synaptogenesis and Neurite Maturation Assay in rat cortical cells for Neurite Count, Mundy Lab (AID 2284222).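 Note: exposure from day 7 to day 12 in vitro with readout at day 12.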 The essentials: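 Chemical exposure runs DIV 7–12 in rat cortical cultures, glia suppressed by AraC at DIV 5; measurement is at DIV 12. Imaging-derived neurite counts are fitted against DMSO baseline.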
The nature of assay [4]: CCTE_Mundy_HCI_Cortical_Synap_Neur_Matur_CellBodySpotCount: CCTE's Synaptogenesis and Neurite Maturation Assay in rat cortical cells for Cell Body Spot Count, Mundy Lab (AID 2284223). In a few lines:
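Rat primary cortical cultures received AraC at DIV 5 to arrest glia, were dosed with chemical at DIV 7 with media change, and were fixed at DIV 12 (288.33 h). Synaptophysin puncta on MAP2-positive cell bodies per neuron were counted by high-content imaging versus DMSO.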

A short description of assay [5]: CCTE_Mundy_HCI_hNP1_Pro_ResponderAvgInten: CCTE's Proliferation Assay in human neuroprogenitor cells, Mundy Lab (AID 2284224; active = hit-call score of the fitted dose curve at least 0.9, where 1 is the maximum). The essentials: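 Proliferation was scored as BrdU labelling intensity in human neural progenitors derived from WA09 embryonic cells, measured 26.25 hours after chemical dosing. Activity was fitted relative to DMSO.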
Assay [6] in a line: UKN2_HCS_IMR90_cell_viability: Viability Assessment in the University of Konstanz (UKN) Leist Lab Neural Crest Cell Migration Assay in human induced IMR90 Pluripotent Stem Cells (UKN2) (AID 2284233).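 Note: cells exposed to compound for 24 h after a 24 h migration phase.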 The essentials: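 After calcein-AM/Hoechst staining, viability is quantified by high-content fluorescence imaging, relative to DMSO, in iPSC (IMR90)-derived neural crest cells. Exposure lasts 24 h, starting after a 24 h migration period on PLO/laminin/fibronectin coating.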

The nature of assay [7]: CCTE_Mundy_HCI_Cortical_NOG_NeuronCount: CCTE's Neurite Outgrowth Assay in rat cortical cells for Neuron Count, Mundy Lab (AID 2284236; active = hit-call score of the fitted dose curve at least 0.9, where 1 is the maximum;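 note: neurons counted by imaging betaIII-tubulin and Hoechst stained cortical cells; cells exposed to compound for about 48 hours before fixation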). The essentials:
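Read-out: neuron number by high-content imaging of betaIII-tubulin (Alexa Fluor-488) and Hoechst-labelled rat primary cortical cells.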

A short description of assay [8]: CCTE_Mundy_HCI_Cortical_NOG_BPCount: CCTE's Neurite Outgrowth Assay in rat cortical cells for Branch Point Count, Mundy Lab (AID 2284237).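 Note: branch points counted about two days after chemical exposure.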 The essentials: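 Measured 50.33 h after dosing, this morphology endpoint uses rat primary cortical cultures labelled for betaIII-tubulin. Branch points are quantified by high-content imaging, with DMSO as negative control and baseline.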

The nature of assay [9]: CCTE_Mundy_HCI_hNP1_Casp3_7: CCTE's Caspase-Glo 3/7 Assay in human neuroprogenitor cells for Apoptosis, Mundy Lab (AID 2284240). The essentials: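 Apoptosis is scored by activated caspase-3/7 luminescence in WA09-derived neural progenitor cells, measured 26.5 h after chemical dosing. Values represent gain of signal relative to DMSO vehicle.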
The nature of assay [10]: IUF_NPC2c_oligodendrocyte_migration_120hr: Leibniz Research Institute for Environmental Medicine (IUF) 120-hour Neural Progenitor Cell Migration Assay for Oligodendrocyte Migration (NPC2c) (AID 2284297).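 Note: O4-positive oligodendrocyte migration distance divided by radial glia migration distance.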 In a few lines:
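Human fetal cortex-derived neural progenitor spheres (0.3 mm) were plated on poly-D-lysine/laminin in N2 differentiation medium and exposed to 7 concentrations for 120 h, with half-medium renewal at day 3. Oligodendrocyte migration distance was normalized to radial glia migration, relative to DMSO.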

Assay [11] can be described thus: IUF_NPC2a_radial_glia_migration_120hr: Leibniz Research Institute for Environmental Medicine (IUF) 120-hour Neural Progenitor Cell Migration Assay for Radial Glia Migration (NPC2a) (AID 2284298). In a few lines: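 Single 0.3 mm primary human fetal-cortex (GW 16-19) NPC spheres were plated on poly-D-lysine/laminin in N2 differentiation medium and exposed from day 0 for 120 h, half-medium refreshed day 3. Migration distance came from Hoechst nuclei-density imaging, relative to DMSO.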

Assay [12] can be described thus: IUF_NPC2b_neuronal_migration_120hr: Leibniz Research Institute for Environmental Medicine (IUF) 120-hour Neural Progenitor Cell Migration Assay for Neuron Migration (NPC2b) (AID 2284300). In a few lines: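 Primary human fetal cortex neural progenitor spheres (0.3 mm) plated on poly-D-lysine/laminin in N2 differentiation medium, exposed 120 h with half-medium refresh at day 3. TUBB3-stained neuron distance from sphere core, normalized to radial glia migration, versus DMSO.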

The nature of assay [13]: IUF_NPC3_neuronal_differentiation_120hr: Leibniz Research Institute for Environmental Medicine (IUF) 120-hour Neuronal Differentiation Assay (NPC3) (AID 2284301). In a few lines: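 Value is percent TUBB3-positive neurons among Hoechst-stained nuclei in the migration area, scored by trained CNN after 120 h differentiation. Primary hNPC spheres on poly-D-lysine/laminin, N2 medium, continuous dosing from day 0, half-refeed day 3; DMSO reference.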

Assay [14] is described as follows: IUF_NPC4_neurite_length_120hr: Leibniz Research Institute for Environmental Medicine (IUF) 120-hour Neuronal Morphology Assay for Neurite Length (NPC4) (AID 2284302). The essentials: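 Neurite length, the mean in um across TUBB3-stained neurons, is derived by skeletonization of high-content images after 120 h differentiation. Compound exposure, 7 concentrations plus solvent control, ran from plating of hNPC spheres on poly-D-lysine/laminin, with medium half-replaced on day 3.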

Assay [15] is described as follows: IUF_NPC5_oligodendrocyte_differentiation_120hr: Leibniz Research Institute for Environmental Medicine (IUF) 120-hour Oligodendrocyte Differentiation Assay (NPC5) (AID 2284304; active = hit-call score of the fitted dose curve at least 0.9, where 1 is the maximum;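 note: primary human fetal neural progenitor spheres plated to migrate and differentiate; share of O4-positive cells among Hoechst nuclei found by CNN image analysis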). The essentials:
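Primary human fetal (GW 16-19) neural progenitor spheres (0.3 mm) plated on poly-D-lysine/laminin in N2 differentiation medium, exposed from day 0 for 120 h with half-medium refresh at day 3; O4-positive cells as percent of Hoechst nuclei, CNN-identified, versus DMSO.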

Assay [16] in a line: IUF_NPC4_neurite_area_120hr: Leibniz Research Institute for Environmental Medicine (IUF) 120-hour Neuronal Morphology Assay for Neurite Area (NPC4) (AID 2284305; active = hit-call score of the fitted dose curve at least 0.9, where 1 is the maximum). The essentials: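 Neurite area (pixels, nuclei excluded) of TUBB3-positive neurons from hNPC spheres differentiating 5 days under continuous exposure at 37 C, 5% CO2. High-content imaging; loss of signal versus DMSO control across 7 concentrations.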

The nature of assay [17]: IUF_NPC2-5_cytotoxicity_72hr: Cytotoxicity Assessment at 72 hours in the Leibniz Research Institute for Environmental Medicine (IUF) Neural Progenitor Cell Migration and Differentiation Assay for Cytotoxicity (NPC2-5) (AID 2284306; active = hit-call score of the fitted dose curve at least 0.9, where 1 is the maximum;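 note: LDH release into supernatant measured by resorufin fluorescence marking membrane damage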). The essentials:
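Membrane-integrity cytotoxicity at 72 h, read as LDH-driven resorufin fluorescence in supernatant. hNPC spheres from fetal cortex differentiate on coated plates in N2 medium, 37C, 5% CO2; seven serial compound concentrations plus solvent control (DMSO ≤0.1%).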

Assay [18] can be described thus: IUF_NPC2-5_cytotoxicity_120hr: Cytotoxicity Assessment at 120 hours in the Leibniz Research Institute for Environmental Medicine (IUF) Neural Progenitor Cell Migration and Differentiation Assay (NPC2-5) (AID 2284307; active = hit-call score of the fitted dose curve at least 0.9, where 1 is the maximum). In a few lines: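 Human fetal neural progenitor spheres (0.3 mm, GW 16-19 cortex) were plated on poly-D-lysine/laminin in N2 differentiation medium and exposed for 120 h, with half-medium refresh at day 3. LDH release into supernatant was read by resorufin fluorescence.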

Assay [19] in a line: IUF_NPC2-5_cell_number_120hr: Cell Number Assessment at 120 hours in the Leibniz Research Institute for Environmental Medicine (IUF) Neural Progenitor Cell Migration and Differentiation Assay (NPC2-5) (AID 2284308).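 Note: count of Hoechst-stained nuclei in migration zone around plated human neural progenitor spheres.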 In a few lines: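 Primary human fetal neural progenitor spheres (GW 16-19, 0.3 mm) plated on poly-D-lysine/laminin in N2 differentiation medium, exposed from day 0 for 120 h with half-medium refresh at day 3; Hoechst-positive nuclei counted in migration area versus DMSO control.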

Assay [20] is described as follows: IUF_NPC2-5_viability_120hr: Viability Assessment at 120 hours in the Leibniz Research Institute for Environmental Medicine (IUF) Neural Progenitor Cell Migration and Differentiation Assay (NPC2-5) (AID 2284312). The essentials: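 Alamar blue resorufin fluorescence read after 5 days of differentiation, with compound present from day 0 and replenished at day 3. Primary hNPC spheres on laminin-coated plates, 37C; seven concentrations plus solvent control, fitted against DMSO.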

Assay [21] is described as follows: CCTE_Mundy_HCI_iCellGluta_NOG_NeuriteLength: CCTE's Neurite Outgrowth Assay in iCellGluta cells for Neurite Length, Mundy Lab (AID 2284318; active = hit-call score of the fitted dose curve at least 0.9, where 1 is the maximum). The essentials: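 Automated high-content imaging of betaIII-tubulin (Alexa Fluor-488) and Hoechst-stained cells gave neurite length, normalized to the DMSO baseline.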
Assay [22] can be described thus: IUF_NPC1_cytotoxicity_72hr: Cytotoxicity Assessment at 72 hours in the Leibniz Research Institute for Environmental Medicine (IUF) Neural Progenitor Cell Proliferation Assay (NPC1) (AID 2284332; active = hit-call score of the fitted dose curve at least 0.9, where 1 is the maximum;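 note: rising LDH signal means more cytotoxicity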). The essentials:
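Cytotoxicity by LDH membrane-integrity assay on medium supernatants, fluorescence via resazurin reduction, after 3-day single exposure of primary hNPC spheres at 37C, pH 7.2-7.6 with growth factors. Fitted upward against baseline.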

A short description of assay [23]: CCTE_Mundy_HCI_iCellGluta_NOG_NeuriteCount: CCTE's Neurite Outgrowth Assay in iCellGluta cells for Neurite Count, Mundy Lab (AID 2284342; active = hit-call score of the fitted dose curve at least 0.9, where 1 is the maximum;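 note: chemical exposure about 48 hours starting 2 hours after plating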).

The AC50 is the concentration at which the activity in the assay is half-maximal.

For the molecule `CCOP(=O)(OCC)SCSCC`, the result in assay [1], in assay [2], in assay [3], in assay [4], in [5] and in assay [6] was inactive. Moreover, the molecule was called inactive in assay [9], in assay [10], in [11], in [12], in assay [13] and in [14]. Moreover, the outcome in assay [15], in assay [16], in assay [17], in [18], in [19] and in [20] was inactive. In addition, the call in assay [22] was inactive. The concentration at half-maximal activity (AC50) in assay [7] is 89 µM (active); in assay [8], 84.1 µM (active); in assay [21] it was 49.8 µM (active); in assay [23], 49.8 µM (active).
